Records with an inconclusive call do not appear. A call without a number means that no potency is given here. The source made the active and inactive calls. Calls come from the whole dose curve; as a rule, active = well fitted cell-killing curve with a large enough effect; inconclusive = small, poorly fitted or top-dose-only effect, or effect the other way; inactive = no such curve, though single readings can be large or run the other way.
Potency is the fitted concentration of half-maximal effect.

A short description of the assay: qHTS of pediatric cancer cell lines to identify multiple opportunities for drug repurposing: Confirmatory screen for NB-EBc1 cells (AID 1347115).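 Note: cells exposed to compound for 48 h before the viability read; nearly all actives have a fitted effect of over 45% in size.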 The following applies: NB-EBc1 neuroblastoma cells, viability (cytotoxicity); series mostly up to 45.9 µM. The source says: Drug repurposing or repositioning has been offered as a strategy for drug development in oncology programs. This approach has special potential for childhood cancers and other rare or orphan diseases, where the expected return on new drug development has been a disincentive to pharmaceuticals.
In this project we exploit the poly-pharmacology of drugs to discover new indications via phenotypic screening of a panel of 19 well-characterized cell lines derived from solid tumors seen in children and adolescents. The goal is to identify approved drugs with previously unrecognized anticancer properties that has the potential to reveal new mechanisms and biological processes involved in carcinogenesis or drug resistance. We employed a titration-based paradigm (quantitative high-throughput screening or qHTS), where all compounds were tested at multiple concentrations for their effect on cell viability. Concentration-response curves (CRCs) were derived directly from the primary screen, and both potency and efficacy values were used to identify compounds with robust bioactivity profiles. We screened the NIH Chemical Genomics Center (NCGC) Pharmaceutical Collection (NPC) and Mechanism Interrogation Plate (MIPE) small molecule collections of approved and investigational compounds against these cell lines; and measured metabolically active cells after 48 hours of compound treatment as a proxy for cell viability.
Assay Submitter: Nathalia J. Martinez, National Center for Advancing Translational Sciences, National Institutes of Health, Rockville, MD, USA; email: natalia.martinez@nih.gov
[1] Shen, M et al. Quantitative high-throughput phenotypic screening of pediatric cancer cell lines identifies multiple opportunities for drug repurposing. Oncotarget 2017 Dec 19;9(4):4758-4772. PMID 29435139.
The cells were obtained from University of North Carolina (UNC), Pediatric Preclinical Testing Program (PPT), and Coriell Institute (CI).
qHTS cell viability assay:
Cells were assayed in growth media at a density of 500-1,000 cells/well. Five microliters of cells were dispensed into 1,536-well, white, solid-bottom, TC-treated plates (Greiner Bio One) using a multidrop dispenser and incubated at 37 degrees C, 5% CO2, under a humidified atmosphere for 5 hours. Twenty-three nanoliters of compounds and controls (neutral control DMSO or positive control bortezomib at final concentration of 2.3 µM) were subsequently transferred by Kalypsys pintool. For primary screens, the MIPE collection was tested at 11-point dilutions (final concentrations range from 0.78 nM to 46 µM) and the NPC collection at 8-point dilutions (final concentrations range from 0.59 nM to 46 µM). Compounds tested in follow-up screens were assayed at 11-point dilutions. Cells were incubated for 48 hours, followed by addition of 3 µL of CellTiter-Glo (Promega). After a 15 min incubation at room temperature, samples were analyzed for luminescence intensity using a ViewLux High-throughput CCD imager equipped with clear filters.
In general terms: Quantitative high-throughput screening tests each substance at several concentrations.
For `CNNCc1ccc(C(=O)NC(C)C)cc1`, the Potency result was “inactive”.

`CCOC(=O)c1ccc(C#Cc2ccc3c(c2)C(C)(C)CCS3)nc1`: the Potency result was “inactive”.

On to `Nc1nc(=S)c2[nH]cnc2[nH]1`, for which the Potency is 2.61 µM (active).

On to `Cn1nnc2c(C(N)=O)ncn2c1=O`, for which the Potency entry was “inactive”.

Regarding `O=C(NCC1CN(c2ccc(N3CCOCC3=O)cc2)C(=O)O1)c1ccc(Cl)s1` (configuration not stated), the Potency result is “inactive”.

In the case of `CNCC[C@H](Oc1cccc2ccccc12)c1cccs1`, the Potency result was “inactive”.

Take `CN(C)c1ccc(C(=C2C=CC(=[N+](C)C)C=C2)c2ccc(N(C)C)cc2)cc1`: the Potency is 1.85 µM (active).

As to `CCCCOc1ccc(CC(=O)NO)cc1`, the Potency entry was “inactive”.

In the case of `CC(C)(C)C(=O)OCOP(=O)(COCCn1cnc2c(N)ncnc21)OCOC(=O)C(C)(C)C`, the Potency was 8.27 µM (active).

Turning to `COc1cc2c(Nc3ccc(Br)cc3F)ncnc2cc1OCC1CCN(C)CC1`, the Potency result was “inactive”.

In the case of `COc1nc(N)nc2c1ncn2[C@@H]1O[C@H](CO)[C@@H](O)[C@@H]1O`, the Potency entry is “inactive”.

In the case of `Nc1[nH]c(=O)ncc1F`, the Potency result was “inactive”.

As to `CN1CCCC(n2nc(Cc3ccc(Cl)cc3)c3ccccc3c2=O)CC1` (configuration not stated), the Potency entry was “inactive”.

For the compound `CC(C)C[C@H](NC(=O)[C@H](CCc1ccccc1)NC(=O)CN1CCOCC1)C(=O)N[C@@H](Cc1ccccc1)C(=O)N[C@@H](CC(C)C)C(=O)[C@@]1(C)CO1`, the Potency was 0.329 µM (active).

Regarding `O=NN(CCCl)C(=O)NC1CCCCC1`, the Potency result was “inactive”.

Take `CC1CC2C3CCC4=CC(=O)C=C[C@]4(C)[C@@]3(F)[C@@H](O)C[C@]2(C)[C@@]1(O)C(=O)CO` (some centres not stated): the Potency result was “inactive”.

Turning to `CCOC(=O)[C@H](CCc1ccccc1)N[C@H]1CS[C@H](c2cccs2)CN(CC(=O)O)C1=O`, the Potency result is “inactive”.

Consider `C[C@@H](CN1CC(=O)NC(=O)C1)N1CC(=O)NC(=O)C1`, for which the Potency result was “inactive”.

In the case of `NC(=O)c1cccnc1`, the Potency is 10.4 µM (active).

On to `CC(C(=O)O)c1ccc2c(c1)CC(=O)c1ccccc1S2` (configuration not stated), for which the Potency result is “inactive”.

For `COc1ccc(C(=O)CC(=O)c2ccc(C(C)(C)C)cc2)cc1`, the Potency entry is “inactive”.

Take `CNC(=O)c1cc(Oc2ccc(NC(=O)Nc3ccc(Cl)c(C(F)(F)F)c3)cc2)ccn1`: the Potency was 18.5 µM (active).

On to `CCC(=O)O[C@]1(C(=O)CCl)[C@@H](C)C[C@H]2[C@@H]3CCC4=CC(=O)C=C[C@]4(C)[C@@]3(F)[C@@H](O)C[C@@]21C`, for which the Potency result was “inactive”.

On to `CNS(=O)(=O)CCc1ccc2[nH]cc(C3CCN(C)CC3)c2c1`, for which the Potency entry is “inactive”.

In the case of `Cc1cccc(N(C)C(=S)Oc2ccc3ccccc3c2)c1`, the Potency is 18.5 µM (active).

Consider `COc1cc2nc(N3CCCN(C)CC3)nc(NC3CCN(Cc4ccccc4)CC3)c2cc1OC`, for which the Potency entry is “inactive”.

For the compound `CS(=O)(=O)c1ccc([C@@H](O)[C@@H](CO)NC(=O)C(Cl)Cl)cc1`, the Potency result was “inactive”.

Take `CC(C)(C#N)c1cc(Cn2cncn2)cc(C(C)(C)C#N)c1`: the Potency entry is “inactive”.

`Oc1c(Cl)cc(Cl)c2cccnc12`: the Potency was 18.5 µM (active).

With `CCc1c2c(nc3ccc(OC(=O)N4CCC(N5CCCCC5)CC4)cc13)-c1cc3c(c(=O)n1C2)COC(=O)[C@]3(O)CC`, the Potency was 0.737 µM (active).

Turning to `CO[C@@]12[C@H](COC(N)=O)C3=C(C(=O)C(C)=C(N)C3=O)N1C[C@@H]1N[C@@H]12`, the Potency is 1.31 µM (active).

In the case of `CC(C)NCC(O)c1ccc(NS(C)(=O)=O)cc1` (configuration not stated), the Potency entry is “inactive”.

Source of the values: PubChem BioAssay (NCATS).
